Our source for the Potency and outcome values is PubChem BioAssay (Tox21).

The nature of assay [1]: qHTS assay to identify small molecule agonists of the vitamin D receptor (VDR) signaling pathway - cell viability counter screen (AID 743224). Note: nearly all actives have a fitted effect of over 50% in size. Note: potency is the fitted concentration of half-maximal effect. The essentials:
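Plated VDR-bla cells (4 h, 37C) received compound, incubated 16 h, then LiveBLAzer substrate 2 h RT; CellTiter-Glo added afterwards, luminescence read at 30 min.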

The nature of assay [2]: qHTS assay to identify small molecule antagonists of the vitamin D receptor (VDR) signaling pathway - cell viability counter screen (AID 743225). Note: nearly all actives have a fitted effect of over 50% in size. Note: potency is the fitted concentration of half-maximal effect. The procedure, abridged:
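VDR-bla HEK 293T cells, 4 h pre-incubation at 37C, then compound plus 1-alpha,25-dihydroxyvitamin D3 (3 nM final) for 16 h. After the beta-lactamase FRET read, CellTiter-Glo was added to the same wells; luminescence after 30 min at room temperature.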

Assay [3] is described as follows: qHTS assay to identify small molecule agonists of the NFkB signaling pathway (AID 1159509; active = well fitted curve in the direction sought with a large enough effect in the signal ratio in the repeat runs, not every such curve was filed as active; the % refers to the signal ratio). The procedure, abridged: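 NFkB-bla ME-180 cells carry a beta-lactamase reporter under an NF-kB response element. They were plated overnight, then exposed to compounds for 5 h at 37 C. Read-out is LiveBLAzer FRET after 1.5 hr at room temperature (405 nm excitation; 460/530 nm emission).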

The nature of assay [4]: qHTS assay to identify small molecule agonists of the endoplasmic reticulum stress response signaling pathway (AID 1159516; active = well fitted activation curve with a large enough effect in the signal ratio in the repeat runs, not every such curve was filed as active; the % refers to the signal ratio). The essentials:
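An ESRE-bla HeLa cell assay: compounds were pin-transferred from DMSO onto overnight-plated cells and left 5 hr at 37 C. Substrate was then loaded for 2 hr at room temperature before reading fluorescence at 460 nm and 530 nm.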

Assay [5] can be described thus: qHTS assay to identify small molecule agonists of the endoplasmic reticulum stress response signaling pathway - cell viability counter screen (AID 1159517; calls by dose curve; note: nearly all actives have a fitted effect of over 50% in size; note: potency is the fitted concentration of half-maximal effect). The procedure, abridged: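 CellTiter-Glo was added to wells already read for beta-lactamase FRET, and luminescence was recorded 30 min later. Cells: ESRE-bla HeLa, 1,500 per well, compound exposure 5 hr at 37 C.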

A short description of assay [6]: qHTS assay to identify small molecule antagonists of the retinoid-related orphan receptor gamma (ROR-gamma) signaling pathway - cell viability counter screen (AID 1159520). Note: nearly all actives have a fitted effect of over 50% in size. Note: potency is the fitted concentration of half-maximal effect. The essentials: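 Tet-on ROR gamma CHO cells (1,000/well) were plated 4 hr, given compounds in DMSO for 2 hr at 37 C, then induced with 1 uM final doxycycline for 16 hr. Viability was read as ATP by CellTiter-Glo luminescence after 30 min.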

Assay [7] addresses Nuclear receptor ROR-gamma (Homo sapiens) (UniProt P51449). As to the kind of experiment: qHTS assay to identify small molecule antagonists of the retinoid-related orphan receptor gamma (ROR-gamma) signaling pathway (AID 1159521; note: nearly all actives have a fitted effect of over 50% in size; note: potency is the fitted concentration of half-maximal effect). The procedure, abridged: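 Tet-on RORγ CHO cells carrying a ROR response element–luciferase reporter were pretreated with compounds for 2 h, then induced with 1 uM (final) doxycycline hyclate for 16 h at 37 C. Antagonism was read as decreased ONE-Glo luminescence.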

A short description of assay [8]: qHTS assay to identify small molecule agonists of the AP-1 signaling pathway - cell viability counter screen (AID 1159525; calls by dose curve; note: nearly all actives have a fitted effect of over 55% in size; note: potency is the fitted concentration of half-maximal effect). The procedure, abridged: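 ME-180 AP-1-bla, 2500 cells/well, Opti-MEM + 0.5% dialyzed FBS; overnight 37 °C; cpd 15-pt titration, 5 h 37 °C; CellTiter-Glo 30 min RT; luminescence read; normalised to TOAB and DMSO controls.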
Assay [9] in a line: qHTS assay to identify small molecule agonists of the AP-1 signaling pathway (AID 1159526; calls by dose curve; note: potency is the fitted concentration of half-maximal effect).
Assay [10] concerns the target Retinoic acid receptor RXR-alpha (Homo sapiens) (UniProt P19793). Briefly: qHTS assay to identify small molecule agonists of the RXR signaling pathway (AID 1159527; calls by dose curve; note: nearly all actives have a fitted effect of over 35% in size). The essentials:
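GeneBLAzer RXR-alpha-UAS-bla HEK 293T cells in medium with 2% charcoal-stripped FBS, pre-incubated 5 hr at 37 C, then exposed to compounds 16 hr. Beta-lactamase reporter read by FRET substrate, 2 hr room temperature, 460/530 nm emission.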

The nature of assay [11]: qHTS assay to identify small molecule agonists of the RXR signaling pathway - cell viability counter screen (AID 1159529). Note: nearly all actives have a fitted effect of over 50% in size. Note: potency is the fitted concentration of half-maximal effect. The essentials:
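RXR-alpha-UAS-bla HEK 293T cells in medium with 2% charcoal-stripped FBS were preincubated 5 hr, then exposed to compounds for 16 hr at 37 C. Viability was read as CellTiter-Glo luminescence after 30 min at room temperature.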

The nature of assay [12]: qHTS assay to identify small molecule antagonists of the retinoid acid receptor (RAR) signaling pathway - cell viability counter screen (AID 1159551). Note: nearly all actives have a fitted effect of over 35% in size. The procedure, abridged: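 Retinol-stimulated (1 uM final) C3RL4 cells, compound 6 h, 37 C; readout CellTiter-Glo luminescence (ATP) after 30 min RT incubation.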
Assay [13] is described as follows: qHTS assay to identify small molecule antagonists of the retinoic acid receptor (RAR) signaling pathway (AID 1159552; note: nearly all actives have a fitted effect of over 50% in size; note: potency is the fitted concentration of half-maximal effect). The procedure, abridged: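 RARE-luc C3RL4 cells; cpds + 1 uM (final) retinol, 6 hr, 37 C/5% CO2; luciferase reagent, 30 min RT, luminescence readout. Inhibitors of retinol-driven signal scored.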
Assay [14] in a line: qHTS assay to identify small molecule agonists of the retinoic acid receptor (RAR) signaling pathway (AID 1159553). Note: potency is the fitted concentration of half-maximal effect. The conditions noted are these: C3RL4 RARE luciferase reporter, agonist, 6 h; activation: at 73.3 µM (top of the series). The procedure, abridged:
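Reporter readout comes from luciferase under RARE control in C3RL4 cells; compound exposure lasts 6 hr at 37 C in 5% CO2, and luminescence is recorded following a 30 min room-temperature incubation with reagent.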

A short description of assay [15]: qHTS assay to identify small molecule antagonists of the estrogen related receptor (ERR) signaling pathway - cell viability counter screen (AID 1224818).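 Note: viability measured after 17.5 h of compound exposure.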 The procedure, abridged:
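After a 6 h pre-incubation, ERR cells were dosed by pin tool with compounds, positive/negative controls or DMSO alone. Following 17.5 h at 37 C and 30 min with CellTiter-Fluor, fluorescence was recorded.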

Assay [16] is described as follows: qHTS assay to identify small molecule antagonists of the estrogen related receptor signaling pathway with the pleiotropic PPARgamma coactivator (PGC) cell viability counter screen (AID 1224822). The procedure, abridged: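 PGC/ERR cells were plated at 2,000 per well and allowed 6 h to settle before compound addition. Following 17.5 h at 37 C, CellTiter-Fluor reagent was added and fluorescence was read 30 min later.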

Results filed as inconclusive are left out. The source made the active and inactive calls. Unless noted, calls come from the whole dose curve; as a rule, active = well fitted curve in the direction sought with a large enough effect in the repeat runs; inconclusive = weak or mixed curves; inactive = no such curve, though single readings can be large; an effect the other way counts as inactive or inconclusive.

Sequence of Retinoic acid receptor RXR-alpha (Homo sapiens) (P19793 whole entry, looked up): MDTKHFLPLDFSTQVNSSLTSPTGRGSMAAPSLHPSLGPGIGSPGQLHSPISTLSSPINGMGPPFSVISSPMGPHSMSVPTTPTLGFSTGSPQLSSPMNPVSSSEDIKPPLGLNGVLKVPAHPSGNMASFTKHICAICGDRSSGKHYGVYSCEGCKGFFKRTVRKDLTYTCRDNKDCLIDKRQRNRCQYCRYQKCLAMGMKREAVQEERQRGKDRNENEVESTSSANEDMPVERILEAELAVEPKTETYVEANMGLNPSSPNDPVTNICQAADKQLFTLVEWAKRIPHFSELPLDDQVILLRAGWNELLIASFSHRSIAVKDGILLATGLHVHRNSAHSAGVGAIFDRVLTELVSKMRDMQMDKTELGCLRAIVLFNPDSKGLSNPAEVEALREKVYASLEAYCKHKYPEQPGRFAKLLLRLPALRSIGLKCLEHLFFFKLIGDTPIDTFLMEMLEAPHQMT

On to `CC(O)c1ccccc1` (configuration not stated), for which the Potency entry in assay [1], in assay [2], in assay [3], in [4], in assay [5] and in assay [6] was “inactive” each time. The Potency result in [7], in [8], in assay [9], in assay [10], in assay [11] and in [12] was “inactive” each time. Moreover, the Potency entry in assay [13] and in assay [14] was “inactive” each time.
On to `CCCCCC#CC(=O)OC`, for which the Potency result in assay [1], in assay [2], in assay [3], in assay [4], in assay [5] and in assay [6] was “inactive” in each case. For the same compound, the Potency entry in assay [7], in assay [8], in assay [9], in [11] and in [12] was “inactive” in each case.
For the compound `CCCCCCCCC(CCCCCC)C(=O)O` (configuration not stated), the Potency entry in assay [3], in assay [4], in assay [6], in [7] and in assay [12] was “inactive” each time. The values for the Potency in assay [5] and in assay [8] were 54.9 µM (active) and 49 µM (active), respectively.
Regarding `CCCCOc1ccc(OCCCN2CCOCC2)cc1`, the Potency result in assay [1], in assay [2], in assay [3], in assay [4], in assay [5] and in [6] was “inactive” each time. The Potency entry in [7], in [8], in assay [9], in assay [10], in [11] and in assay [12] was “inactive” throughout. Besides, the Potency entry in assay [13] was “inactive”. Also, in assay [14], the Potency was 21.1 µM (active).
`CC(C)(c1ccccc1)c1ccccc1`: the Potency entry in [1], in assay [2], in [3], in assay [4], in [5] and in [6] was “inactive” throughout. Moreover, the Potency entry in assay [7], in assay [8], in [9], in assay [10], in assay [11] and in [12] was “inactive” in each case. Moreover, the Potency entry in assay [13] and in [14] was “inactive” each time.
Regarding `COc1ncnc(NS(=O)(=O)c2ccc(N)cc2)c1OC`, the Potency entry in assay [1], in [2], in assay [3], in assay [4], in [5] and in assay [6] was “inactive” in each case. Besides, the Potency entry in [7], in [8], in assay [9], in assay [10], in [11] and in [12] was “inactive” in each case. For the same compound, the Potency entry in assay [13] and in [14] was “inactive” in each case.
Consider `CN1CCCC(n2nc(Cc3ccc(Cl)cc3)c3ccccc3c2=O)CC1` (configuration not stated), for which the Potency entry in assay [3], in [4], in assay [5], in assay [6], in assay [7] and in assay [8] was “inactive” in each case. For the same compound, the Potency entry in assay [12] and in assay [14] was “inactive” each time. The results for the Potency in assay [9] and in assay [11] were 12 µM (active) and 5.35 µM (active), respectively.
`FC(F)(F)c1ccccc1Cl`: the Potency entry in [1], in assay [2], in assay [3], in [4], in assay [5] and in [6] was “inactive” throughout. Moreover, the Potency entry in [8], in assay [9], in [10], in assay [11], in assay [12] and in [13] was “inactive” in each case. Further, the Potency result in assay [14] is “inactive”.
Consider `O=C1c2ccccc2C(=O)C1c1ccc(Br)cc1`, for which the Potency result in assay [1], in assay [2], in assay [3], in assay [4], in assay [5] and in [6] was “inactive” each time. In addition, the Potency entry in assay [7], in assay [9], in [11], in assay [12], in [13] and in assay [14] was “inactive” each time.
With `Cc1ccc(C(C)(C)O)cc1`, the Potency result in [1], in assay [2], in assay [3], in [4], in assay [5] and in [6] was “inactive” throughout. In addition, the Potency entry in [7], in assay [8], in [9], in [10], in assay [11] and in assay [12] was “inactive” each time.
Turning to `C=CCc1ccccc1OCC(O)CNC(C)C` (configuration not stated), the Potency result in assay [1], in assay [2], in assay [3], in assay [4], in assay [5] and in [6] was “inactive” each time. Also, the Potency result in [7], in [8], in assay [9], in [10], in assay [11] and in assay [12] was “inactive” throughout. Besides, the compound was called inactive in assay [15] and in [16].
`CCCC(=O)C(=O)O`: the Potency entry in assay [1], in [2], in assay [3], in assay [4], in assay [5] and in assay [6] was “inactive” each time. For the same compound, the Potency entry in [8], in assay [9], in assay [10], in assay [11], in [12] and in [13] was “inactive” throughout. Moreover, in assay [14], the Potency entry is “inactive”.
In the case of `C=C1CCC2CC1C2(C)C` (configuration not stated), the Potency result in assay [1], in assay [2], in assay [3], in [4], in assay [5] and in [6] was “inactive” in each case. In addition, the Potency result in assay [8], in [9], in assay [10], in [11], in assay [12] and in assay [13] was “inactive” each time. For the same compound, the Potency result in assay [14] was “inactive”.
Regarding `COc1cc(C(=O)NC2CCN(C)CC2)ccc1Nc1ncc2c(n1)N(C1CCCC1)CC(F)(F)C(=O)N2C`, the Potency in assay [1] was 15.9 µM (active); in assay [2], 7.11 µM (active); in [5], 50.4 µM (active); in [6] it was 22.3 µM (active); in [7] it was 15.8 µM (active); in assay [8], 6.34 µM (active). The Potency in assay [11] was 31.8 µM (active); in assay [13] it was 2.5 µM (active). The Potency result in [3], in assay [4] and in [9] was “inactive” throughout.
Regarding `C=C/C(C)=C/C/C=C(\C)CCC=C(C)C`, the Potency entry in assay [1], in assay [2], in assay [3], in assay [4], in assay [5] and in [6] was “inactive” in each case. In addition, the Potency result in [7], in assay [8], in assay [9] and in [12] was “inactive” in each case.
For the compound `N#[N+]c1ccc2c(S(=O)(=O)[O-])cccc2c1O`, the Potency entry in assay [1], in assay [2], in assay [3], in assay [4], in [5] and in [6] was “inactive” throughout. Moreover, the Potency entry in [7], in [9], in assay [10], in assay [11], in assay [12] and in [13] was “inactive” each time. Moreover, the Potency result in [14] was “inactive”.
As to `CCC(OCCCOC)OC(C)=O` (configuration not stated), the Potency result in [1], in [2], in assay [3], in assay [4], in assay [5] and in assay [6] was “inactive” throughout. Also, the Potency entry in assay [7], in [8], in [9], in assay [10], in assay [11] and in assay [12] was “inactive” in each case. The Potency entry in assay [13] and in assay [14] was “inactive” throughout.
Consider `CC(=O)Nc1ccc(C)cc1C`, for which the Potency result in [1], in assay [2], in assay [3], in assay [4], in assay [5] and in assay [6] was “inactive” each time. Further, the Potency entry in [7], in assay [8], in assay [9], in assay [10], in [11] and in assay [12] was “inactive” throughout.
As to `CC(C)(C)CC(=O)OCC(=O)[C@@]1(O)CC[C@H]2[C@@H]3CCC4=CC(=O)C=C[C@]4(C)[C@H]3[C@@H](O)C[C@@]21C`, the Potency entry in assay [1], in assay [2], in [3], in [4], in assay [5] and in assay [6] was “inactive” each time. The Potency result in [9], in assay [12] and in assay [14] was “inactive” each time. In addition, the Potency in assay [7] is 26.6 µM (active); in assay [13] it was 33.5 µM (active).
